This is a sample that favours compounds with a hit; in the whole collection about 2.6% have one here.
TLR9-MyD88 inh = inhibitors of TLR9-MyD88 association in cells, primary screen, cell-based, CHO, BLA complementation, fluorescence; inhibition, % at 4.98 µM; CCF4 FRET ratio; AID 504734, 2011; Toll-like receptor 9 (Homo sapiens) + Myeloid differentiation primary response protein …; 340,000 compounds, 0.21% hits;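 active = inhibition above the mean over all tested compounds plus 3 SD, cut at about 21% in these data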
Granule exo inh = LAMP-1 surface exposure blockers, TALL-104 cells – cell-based, flow cytometry, MLPCN library, primary screen; TALL-104 LAMP-1 surface exposure; cells stimulated with thapsigargin and PMA; inhibition, % at 10 µM; 360,000 compounds, 0.66% hits; AID 651702, 2012;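 active = inhibition above about 55%, limit read from the data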
NOD2 RIPK2 PPI = NOD2-RIPK2 binding disruptors in cells, primary screen, fluorescence, CHO cells, BLA complementation; inhibition, % at 4.98 µM; CCF4 ratio; AID 624267, 2012; 360,000 compounds, 0.38% hits; Receptor-interacting serine/threonine-protein kinase 2 (Homo sapiens), O43353; in the data active = inhibition above about 21%
TLR4 MyD88 comp = inhibitors of TLR4-MyD88 association in cells, primary screen, cell-based, HeLa CL3-4, BLA complementation, FRET ratio; inhibition, % at 8.4 µM; Toll-like receptor 4 (Homo sapiens) + Myeloid differentiation primary response protein …; AID 861, 2007; HeLa CL3-4 TLR4/MyD88 BLA complementation; 200,000 compounds, 0.18% hits; in the data active = inhibition above about 25%
ABHD5-PLIN5 inh = ABHD5-PLIN5 interaction inhibitors, primary screen, cell lysate, split luciferase complementation, luminescence | Perilipin-5 (Homo sapiens) + 1-acylglycerol-3-phosphate O-acyltransferase ABHD5 (Homo … | Split G. princeps luciferase complementation, 4 h | inhibition, % at 4 µM | 360,000 compounds, 0.78% hits | AID 602281, 2012;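 active = inhibition above the mean inhibition across every tested compound plus 3 SD, cut at about 22% in these data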
PRMT1 inh = PRMT1 methyltransferase inhibitors, primary screen, biochemical, fluorescence polarization | Protein arginine N-methyltransferase 1 (Homo sapiens), Q99873 | recombinant PRMT1, activity-based probe fluorescence polarization | inhibition, % at 2.79 µM | 370,000 compounds, 1.3% hits | AID 652257, 2013;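 active = inhibition above about 21% made by adding two undisclosed values, limit read from the data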
Target sequence (Q99873 whole entry, looked up): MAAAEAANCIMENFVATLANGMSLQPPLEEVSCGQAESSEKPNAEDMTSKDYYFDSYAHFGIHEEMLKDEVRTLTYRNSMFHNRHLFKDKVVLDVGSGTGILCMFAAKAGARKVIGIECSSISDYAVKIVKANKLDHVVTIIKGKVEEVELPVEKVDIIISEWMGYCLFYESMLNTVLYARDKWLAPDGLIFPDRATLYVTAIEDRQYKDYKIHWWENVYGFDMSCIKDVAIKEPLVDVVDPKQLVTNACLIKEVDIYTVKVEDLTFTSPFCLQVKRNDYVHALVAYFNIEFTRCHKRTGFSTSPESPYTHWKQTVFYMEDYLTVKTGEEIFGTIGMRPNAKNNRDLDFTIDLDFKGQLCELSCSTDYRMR
PRMT1 confirm = PRMT1 methyltransferase inhibitors, confirmation, biochemical, fluorescence polarization, triplicate; shares compounds with PRMT1 inh; recombinant His-PRMT1, activity-based probe fluorescence polarization; inhibition, % at 2.79 µM; 3,300 compounds, 42% hits;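 active = mean inhibition across replicates above the hit cutoff derived for the earlier primary screen, cut at about 22% in these data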
Numbers stand for hits; 0 = inactive; - = no result shown.

SMILES	TLR9-MyD88 inh	Granule exo inh	NOD2 RIPK2 PPI	TLR4 MyD88 comp	ABHD5-PLIN5 inh	PRMT1 inh	PRMT1 confirm
O=C(CNS(=O)(=O)c1ccccc1)OCC(=O)c1ccc([N+](=O)[O-])cc1	0	0	0	0	0	80	42
COCCNC(=O)C1Nc2ccc(OC(F)(F)F)cc2C2C=CCC12 (stereo not given)	0	0	0	-	0	26	0
Cc1ccc(-n2nc(-c3ccco3)cc2C(=O)O)cc1	0	0	0	-	0	0	-
CCOC(=O)[C@]12CCCCC/C=C\1N(Cc1ccc(OC)cc1)C(=O)[C@H]2CC(=O)NCCc1ccccc1OC	-	-	-	-	-	0	-
CC1CC(=O)c2cc(-c3ccccc3)oc2C1 (stereo not given)	0	0	0	-	0	0	-
Cc1ccc(CN(C)C(=O)c2ccc3c(c2)NC(=O)CS3)o1	0	0	0	-	0	40	0
Cc1cc(N2CCN(Cc3ccccc3)CC2)n2nc(C)nc2n1	-	-	-	-	-	0	-
CCOC(=O)C1CCCN(C(=O)c2cc(-c3ccco3)nc3ccccc23)C1 (stereo not given)	0	0	0	-	0	0	-
O=C(CCN1C(=O)/C(=C/c2ccco2)SC1=S)Nc1ccc(C(=O)O)c(O)c1	0	0	0	-	0	39	30
Cc1nc(S/C(=C\c2ccc(-c3ccc(C(=O)O)c(Cl)c3)o2)C(=O)O)n[nH]1	0	0	0	-	0	33	39
O=C1CC(N2CCN(c3ccc(Cl)cc3)CC2)C(=O)N1c1ccccc1 (stereo not given)	0	0	0	-	0	0	-
CN(Cc1ccccc1F)C(=O)Cn1c(-c2cncs2)nc2ccccc21	-	-	-	-	-	0	-
Cc1ccc2nc(N3CCN(C(=O)CCCC(=O)O)CC3)nc(-c3ccccc3)c2c1	0	0	0	-	0	0	-
CN(C)S(=O)(=O)c1cccc(-n2sc3ccccc3c2=O)c1	0	0	0	0	47	102	95
O=C(Nc1ccc(N2CCOCC2)cc1)c1ccc([N+](=O)[O-])o1	0	0	0	-	0	0	-
CCOc1ccc(N2C(=O)CC(NC3CCN(C(=O)c4ccc(F)cc4)CC3)C2=O)cc1 (stereo not given)	0	0	0	-	0	53	0
Cc1ccc(-c2ccccc2)n1-c1cccc(C(=O)O)c1	0	0	0	-	0	62	0
CC(C)(C)S(=O)N1Cc2cc(C(=O)NCc3ccc(Oc4ccccc4)cc3)nc(-c3cccc(-c4cc5ccccc5o4)c3)c2[C@H]1CCO (stereo not given in full)	-	0	0	-	0	0	-
Cc1ccc(S(=O)(=O)CCSC(=N)N)cc1	0	0	0	0	0	25.0	0
CC(=O)c1ccc(OC(=O)CCc2nc3ccccc3s2)cc1	-	0	0	0	0	74.8	27.2
COCCN1C(=O)C2=C(C1=O)C1N(C)c3ccccc3[C@@]13C[C@@H](CO)N(S(=O)(=O)c1ccc(OC)cc1)C3=N2 (stereo not given in full)	-	-	-	-	-	0	-
Cc1ccc(CN2CCC=CS2(=O)=O)cc1	-	-	-	-	-	0	-
CCc1cc2c(nc1CC)CCCN2S(=O)(=O)c1ccc(C#N)cc1	-	-	-	-	-	59	52
Cc1ccc(N2C(=O)CC(Sc3ncn[nH]3)C2=O)cc1C (stereo not given)	0	0	0	0	0	61	44
CNc1ccc(Br)cc(C(=O)/C=C/c2ccc(OC)cc2)c1=O	0	0	0	0	0	44	39
SMILES	TLR9-MyD88 inh	Granule exo inh	NOD2 RIPK2 PPI	TLR4 MyD88 comp	ABHD5-PLIN5 inh	PRMT1 inh	PRMT1 confirm
N#Cc1cc2c([nH]c1=S)CCCCCC2	0	0	0	0	0	26	0
c1cc(N2CCCCC2)nc(N2CCCCC2)n1	0	0	0	-	0	0	-
Cc1cc(C)c(Nc2n[nH]c(=S)s2)cc1C	0	0	0	-	0	47	23
O=C(O)COCc1nc2ccccc2s1	0	0	0	-	0	53.5	0
CN(C)[C@@H]1CCN(c2ccc3c(c2)O[C@@H]2CCN(C2)S3(=O)=O)C1	-	-	-	-	-	0	-
Nc1nonc1-n1nnc(C(=O)N/N=C/c2cccnc2)c1CSc1ccccc1	0	0	0	-	0	0	-
Cc1cccc(NC(=O)CN2C(=O)N/C(=C\c3ccc(-c4cccc(C(=O)O)c4)o3)C2=O)c1	0	0	0	-	0	27	0
CCCCCCCCCn1c2c(c(=N)c3c1CCC3)CCC2	0	0	0	0	0	-	-
Cc1ccc(C(=O)CSc2ccccn2)cc1	0	0	0	0	0	61	40
CCOC(=O)C1CCCN(S(=O)(=O)c2ccc(S(=O)(=O)N(CC)CC)cc2)C1 (stereo not given)	0	0	0	0	0	0	-
C(=N/n1c2ccccc2c2ccccc21)/c1ccco1	0	0	0	0	0	0	-
Cc1ccccc1OCC(=O)NN1C(=O)C2C3C=CC(O3)C2C1=O (stereo not given)	0	0	0	0	0	0	-
Cc1cc(N2CCN(C(=O)OC(C)(C)C)C[C@@H]2C)ccc1N1CCN(Cc2ccccc2)[C@@H](C)C1	-	-	-	-	-	0	-
COc1ccc2c(c1)[C@@]1(OCCC=C[C@H]1C)C(=O)N2Cc1ccc(Br)cc1	-	-	-	-	-	0	-
COc1ccc2[nH]c(S(=O)Cc3ncc(C)c(OC)c3C)nc2c1 (stereo not given)	0	0	0	-	0	34.4	0
CCCCS(=O)(=O)N1CCCc2nc(-c3ccc(Br)cc3)ccc21	-	-	-	-	-	0	-
O=C(COC(=O)c1cc(-c2ccco2)nc2ccccc12)NCc1ccccc1	0	0	0	0	0	35.6	0
COc1ccccc1OCCn1cc(C(=O)O)c2ccccc21	0	0	0	0	0	0	-
O=C(NNc1nc(-c2ccccc2)cs1)c1cccs1	-	0	0	-	0	50.7	0
COc1ccc(-c2cc3ccccc3oc2=O)cc1	0	0	0	-	0	0	-
COc1ccc(N2C(=O)CC(N3CCC(O)(c4ccc(Cl)cc4)CC3)C2=O)cc1 (stereo not given)	0	0	0	0	0	77	0
COC(=O)c1ccc(-c2ccco2)n1Cc1nc(-c2ccc(OC)c(OC)c2)oc1C	0	0	0	0	0	29	0
Cc1ccc(Nc2n[nH]c(=S)s2)c(C)c1	0	0	0	-	0	35	36

Compound activity from PubChem BioAssay.
